Compounds without any hit were thinned out: in the full panel of roughly 79,000, 15% have a hit. Activity calls are given as the source filed them. No stated cut-off is given here; in the data, active means growth inhibition above about 70%; inactive means the rest.
Key:
[1] = NCI Yeast Anticancer Drug Screen. Data for the rad52 strain (AID 147);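 further: 0% = growth of vehicle-treated control cultures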; conditions: S. cerevisiae rad52 mutant growth inhibition, active compounds read high
Outline: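 Compounds are applied to a genetically defined yeast strain lacking normal DNA damage repair, and inhibition of growth is expressed relative to cultures given vehicle only.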

[2] = NCI Yeast Anticancer Drug Screen. Data for the wt1 strain (AID 149);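 further: 0% = growth of vehicle-treated wt1 cultures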; conditions: S. cerevisiae wt1 strain (SPY 50644) growth inhibition, active compounds read high
Outline: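 Yeast wt1 strain exposed to compounds; growth inhibition measured relative to vehicle-treated controls.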

[3] = NCI Yeast Anticancer Drug Screen. Data for the rad50EPP+ strain (AID 151);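 further: 0% = growth of vehicle-treated control cultures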; conditions: S. cerevisiae rad50 mutant strain, active compounds read high
Outline: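 Compounds were applied to the rad50EPP+ yeast strain, which bears a defined DNA repair alteration, and growth inhibition was determined relative to vehicle-treated cultures.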

[4] = NCI Yeast Anticancer Drug Screen. Data for the rad50 strain (AID 155);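 further: 0% = growth of vehicle-only cultures of the same strain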; conditions: S. cerevisiae rad50 strain growth inhibition, active compounds read high
Outline: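 Yeast carrying a defined DNA repair defect were exposed to test compounds, and growth was compared with vehicle-treated controls to give percent inhibition.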

[5] = NCI Yeast Anticancer Drug Screen. Data for the mec2-1 strain (AID 157); conditions: S. cerevisiae mec2-1 strain, active compounds read high
Outline: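 Strain: mec2-1 (DNA repair/cell cycle alteration). Compound exposure, then growth measured; inhibition expressed relative to vehicle.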

[6] = NCI Yeast Anticancer Drug Screen. Data for the rad14 strain (AID 159);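 further: 0% = growth of vehicle-treated control cultures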; conditions: S. cerevisiae rad14 strain growth inhibition, active compounds read high
Outline: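 Yeast cells carrying a defined DNA-repair defect were exposed to compounds, and growth inhibition was calculated relative to vehicle-treated control cultures.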

[7] = NCI Yeast Anticancer Drug Screen. Data for the sgs1 mgt1 strain (AID 161);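 further: 0% = growth of cultures given vehicle only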; conditions: S. cerevisiae sgs1 mgt1 strain, active compounds read high
Outline: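 Test agents were incubated with a DNA-repair-mutant yeast strain. Growth was then read and compared against vehicle-treated controls.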

[8] = NCI Yeast Anticancer Drug Screen. Data for the CLN2oe strain (AID 163);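 further: 0% = growth of vehicle-only control cultures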; conditions: S. cerevisiae CLN2oe strain, active compounds read high
Outline: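 Growth of a genetically modified yeast strain is measured after compound exposure and compared with cultures given vehicle alone.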

[9] = NCI Yeast Anticancer Drug Screen. Data for the cln2 rad14 strain (AID 165);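 further: 0% = growth equal to vehicle treated cultures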; conditions: S. cerevisiae cln2 rad14 strain, active compounds read high
Outline: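 Compounds are applied to the cln2 rad14 yeast strain, and growth is then compared with that of vehicle-treated cultures to give inhibition.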

[10] = NCI Yeast Anticancer Drug Screen. Data for the bub3 strain (AID 167); conditions: S. cerevisiae bub3 mutant strain, active compounds read high
Outline: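 Compounds were applied to a genetically altered yeast strain carrying a cell-cycle control defect. Growth inhibition was scored against vehicle-treated controls.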

[11] = NCI Yeast Anticancer Drug Screen. Data for the wt2 strain (AID 169);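 further: 0% = growth of vehicle-treated yeast cultures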; conditions: S. cerevisiae wt2 strain growth inhibition, active compounds read high
Outline: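 This strain belongs to a panel of yeast strains with defined genetic alterations in DNA damage repair or cell cycle control. Compounds are applied, and growth inhibition is measured against vehicle-treated cultures.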

[12] = NCI Yeast Anticancer Drug Screen. Data for the mlh1 strain (AID 171);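 further: 0% = growth of vehicle-treated control cultures of the same strain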; conditions: S. cerevisiae mlh1 strain growth inhibition, active compounds read high
Outline: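 Growth of the mutant yeast strain after compound exposure, expressed as inhibition relative to vehicle-only controls.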

[13] = NCI Yeast Anticancer Drug Screen. Data for the sgs1 strain (AID 173);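 further: 0% = growth of vehicle-only control cultures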; conditions: S. cerevisiae sgs1 mutant, active compounds read high
Outline: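 Growth of a yeast strain bearing a defined genetic alteration is measured after compound treatment. Inhibition is expressed relative to vehicle-only controls.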

[14] = NCI Yeast Anticancer Drug Screen. Data for the mlh1 rad18 strain (AID 175); conditions: S. cerevisiae mlh1 rad18 strain growth inhibition, active compounds read high
Outline: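 Read-out is yeast growth inhibition, calculated against vehicle-only controls. The compound was applied to a strain engineered with DNA damage repair alterations.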

[15] = NCI Yeast Anticancer Drug Screen. Data for the rad18 strain (AID 177); conditions: S. cerevisiae rad18 mutant growth inhibition, active compounds read high
Outline: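 Growth of the mutant yeast strain after compound exposure, normalised to vehicle-only cultures.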

[16] = at 5.0 µM (retest, dose inferred, filed as 0.5)
[17] = at 50.0 µM (retest, dose inferred, filed as 5.0)

Measured: growth inhibition

Cc1c(C(C)C)cc(OCCO)cc1C(C)C
inactive: [1]; at 1.2 µM -3% | [1]; at 3.7 µM -1% | [1]; at 11.0 µM -4% | [1]; at 33.0 µM 4% | [2]; at 1.2 µM -2% | [2]; at 3.7 µM -3% | [2]; at 11.0 µM -3% | [2]; at 33.0 µM -7% | [2]; at 100.0 µM -7% | [3]; at 1.2 µM -1% | [3]; at 3.7 µM -2% | [3]; at 11.0 µM 0% | [3]; at 33.0 µM 6% | [3]; at 100.0 µM 16% | [4]; at 1.2 µM -3% | [4]; at 3.7 µM 2% | [4]; [16] -8% | [4]; at 11.0 µM 2% | [4]; at 33.0 µM 5% | [4]; [17] -20% | [4]; at 50.0 µM 68.7% | [5]; at 1.2 µM -4% | [5]; at 3.7 µM -7% | [5]; [16] -18% | [5]; at 11.0 µM -8% | [5]; at 33.0 µM -10% | [5]; [17] -11% | [5]; at 50.0 µM -29.8% | [5]; at 100.0 µM 15% | [6]; at 1.2 µM -3% | [6]; at 3.7 µM -7% | [6]; at 11.0 µM -2% | [6]; at 33.0 µM -4% | [6]; at 100.0 µM 36% | [7]; [16] 0% | [7]; [17] 10% | [7]; at 50.0 µM 0.35% | [8]; at 1.2 µM -3% | [8]; at 3.7 µM -3% | [8]; at 11.0 µM -4% | [8]; at 33.0 µM 0% | [9]; [16] 40% | [9]; [17] 1% | [10]; at 1.2 µM -3% | [10]; at 3.7 µM -8% | [10]; [16] -16% | [10]; at 11.0 µM -4% | [10]; at 33.0 µM -5% | [10]; [17] -6% | [10]; at 50.0 µM -16.6% | [10]; at 100.0 µM 22% | [11]; at 1.2 µM -4% | [11]; at 3.7 µM -4% | [11]; at 11.0 µM -6% | [11]; at 33.0 µM -10% | [11]; at 100.0 µM 33% | [12]; at 1.2 µM -9% | [12]; at 3.7 µM -4% | [12]; at 11.0 µM -14% | [12]; at 33.0 µM -11% | [12]; at 100.0 µM 26% | [13]; at 1.2 µM -1% | [13]; at 3.7 µM -3% | [13]; at 11.0 µM -1% | [13]; at 33.0 µM -3% | [13]; at 100.0 µM 45% | [14]; [16] -3% | [14]; [17] -18% | [15]; at 1.2 µM -4% | [15]; at 3.7 µM -7% | [15]; at 11.0 µM -5% | [15]; at 33.0 µM -8% | [15]; at 100.0 µM 65%
active: [1]; at 100.0 µM 77% | [4]; at 100.0 µM 73% | [8]; at 100.0 µM 73% | [9]; at 50.0 µM 86.2% | [14]; at 50.0 µM 83%
